PubChem BioAssay (Tox21)
Inconclusive results are not listed. Values without a mark were called inactive. The source made the active and inactive calls. The call rests on the fitted dose curve; in most records, active means well fitted activation curve with a large enough effect in the repeat runs; inconclusive means weak or mixed curves; inactive means flat fitted curve, though single readings scatter.

Experiment: A CellTox Green Cytotoxicity Assay to monitor cytotoxicity in HepG2 cells - 16 hour (AID 1224876); further: nearly all actives have a fitted effect of over 45% in size
Details: CellTox Green fluorescence; series mostly up to 76.8 µM; cytotoxicity increase: at the top concentration
Description: National Center for Advancing Translational Sciences [NCATS]
NIH Chemical Genomics Center [NCGC]
U.S. Environmental Protection Agency [EPA]
National Institutes of Environmental Health Sciences [NIEHS]
National Toxicology Program [NTP]
Cell-based models are critical for drug discovery. Determining the natural cytotoxic effects resulting from test compounds is an essential research activity. A CellTox Green Cytotoxicity Assay to monitor cytotoxicity in real time of continues cell culture during 40 hours of the compound treatment was used to screen Tox21 10K library compounds in HepG2 cells. CellTox Green Cytotoxicity Assay is a nonlytic, homogeneous, biofluorescent method to measure cytotoxicity in cell culture after experimental manipulation. The assay system uses a proprietary asymmetric cyanine dye that is excluded from viable cells but preferentially stains the dead cell's DNA. […] Viable cells produce no appreciable increases in fluorescence. Therefore, the fluorescence signal produced by the binding interaction with dead cell DNA is proportional to cytotoxicity.
The mixture of HepG2 cell suspension and reagents were dispensed at 600cells/6 ul/well in 1536-well tissue culture treated black solid bottom plates using a Multidrop dispenser. After the assay plates were incubated at a 37 C/5% CO2 incubator for 5 hours, 23 nL of compounds dissolved in DMSO, positive and negative controls was transferred to the assay plate by a pintool work station. The plates were incubated at 37 C for 40 hours. The fluorescence intensity were measured at 0h, 8h, 16h, 24h, 32h and 40h time points using ViewLux plate reader during compound treatment.
On the % scale 0 is the no-effect control and ±100 the full control effect; potency means the concentration at half of the fitted maximal effect.

| SMILES | cytotoxicity increase | Potency |
| --- | --- | --- |
| CC(C)c1cccc(O)c1 | 21.6% | – |
| Nc1cc(N)cc(C(=O)O)c1 | 4.42% | – |
| Nc1ncnc2c1ncn2Cc1c(F)cccc1Cl | -14.3% [at 35.3 µM] | – |
| CCCCCN(CCCCC)C(=O)C(CCC(=O)O)NC(=O)c1ccc(Cl)c(Cl)c1 (stereo not given) | 0.652% [at 35.3 µM] | – |
| CC(O)CN(CCCN(C)C)CCCN(C)C (stereo not given) | -4.66% | – |
| Cc1onc(-c2ccccc2)c1-c1ccc(S(N)(=O)=O)cc1 | 2.69% [at 35.3 µM] | – |
| CO[Si](CCCNCCC[Si](OC)(OC)OC)(OC)OC | 0.886% | – |
| COC(C(=O)O)c1ccccc1 (stereo not given) | -0.493% | – |
| CCCCCOC(=O)Nc1nc(=O)n([C@@H]2O[C@H](C)[C@@H](O)[C@H]2O)cc1F | -0.954% [at 35.3 µM] | – |
| COC(=O)[C@H]1[C@H]2C[C@@H]3c4[nH]c5cc(OC)ccc5c4CCN3C[C@H]2C[C@@H](OC(=O)COc2ccc(OC)cc2)[C@@H]1OC | -2.03% [at 35.3 µM] | – |
| CCN(CC)S(=O)(=O)c1ccc(C(=O)O)cc1 | 13.3% [at 35.3 µM] | – |
| Cc1ccc(Nc2ccc(O)c3c2C(=O)c2ccccc2C3=O)cc1 | -9.64% | – |
| CC(=O)NC(Cc1ccccc1)C(=O)O (stereo not given) | -18.6% [at 35.3 µM] | – |
| O=C(O)c1ccc[n+]([O-])c1 | -3.87% [at 35.3 µM] | – |
| CC(C)(C)OC(=O)N1C[C@@H](F)C[C@H]1C(=O)O | 0.189% | – |
| CCCCCCCCCCCCI | 1.19% | – |
| CC(C)[N+](C)(C)CC(O)COc1cccc2ccccc12 (stereo not given) | -6.54% [at 35.3 µM] | – |
| NC(=O)c1c(Cl)cccc1Cl | -11.7% | – |
| CCN1CCN(c2cc3c(cc2F)c(=O)c(C(=O)O)cn3C2CC2)CC1 | 1.98% [at 35.3 µM] | – |
| CCOC(=O)[C@H](CCc1ccccc1)N[C@@H](C)C(=O)N1CCC[C@H]1C(=O)O | 12.1% [at 35.3 µM] | – |

| SMILES | cytotoxicity increase | Potency |
| --- | --- | --- |
| OC/C=C/c1ccccc1 | 10.3% | – |
| CCCc1ccccc1O | 4.93% | – |
| CCC(=O)Nc1cccc(N)c1 | 1.27% | – |
| Cn1ccc2cc3c(cc21)CCN3C(=O)Nc1cccnc1 | -8.93% [at 15.8 µM] | – |
| Cc1nccn1CC1CCc2c(c3ccccc3n2C)C1=O (stereo not given) | -1.45% [at 35.3 µM] | – |
| C=CC(=O)OCCCCCC | 3.37% | – |
| CC(=O)OC(C)(C)C | -6.11% | – |
| COC(=O)c1ccc(C(=O)OC)c(C(=O)OC)c1 | -14.8% | – |
| C=C(C)C(=O)NCCCN(C)C | -17.4% | – |
| CC(C=O)Cc1ccc(C(C)C)cc1 (stereo not given) | 1.57% | – |
| CC(=O)CCc1ccc(O)cc1 | -5.58% | – |
| Nc1ccn(C2CO[C@H](CO)O2)c(=O)n1 (stereo not given in full) | – | 8.49 µM (active) |
| NC1CCN(c2cccc(Cl)n2)CC1 | 0.24% [at 35.3 µM] | – |
| O=C(O)c1ccccc1-c1ccc(C(F)(F)F)cc1 | -17% [at 35.3 µM] | – |
| C=CCOc1nc(OCC=C)nc(OCC=C)n1 | 5.61% | – |
| N[C@@H](CS)C(=O)O | -8.12% | – |
| Nc1nc(F)nc2c1ncn2[C@@H]1O[C@H](CO)[C@@H](O)[C@@H]1O | -13.7% [at 35.3 µM] | – |
| O=C(O)C1CCC1 | -9.91% [at 35.3 µM] | – |
| CCN1CCCC(OC(=O)C(c2ccccc2)c2ccccc2)C1 (stereo not given) | 3.21% [at 35.3 µM] | – |
| O=S(=O)(O)c1ccccc1O | -16% | – |
